The values that follow come from PubChem BioAssay (Tox21).

Results filed as inconclusive are left out. A number with no mark means an inactive call. Calls follow the shape of the dose curve; as a rule, active = well fitted inhibition curve with a large enough effect in the signal ratio in the repeat runs (not every such curve was filed as active); inconclusive = weak or mixed curves, or effect the other way; inactive = no such curve, though single readings can be large or run the other way; the % refers to the signal ratio.
% is scaled to controls: 0 for no effect and ±100 for the full control effect.

Sequence of Glucocorticoid receptor (Homo sapiens) (P04150 whole entry, looked up): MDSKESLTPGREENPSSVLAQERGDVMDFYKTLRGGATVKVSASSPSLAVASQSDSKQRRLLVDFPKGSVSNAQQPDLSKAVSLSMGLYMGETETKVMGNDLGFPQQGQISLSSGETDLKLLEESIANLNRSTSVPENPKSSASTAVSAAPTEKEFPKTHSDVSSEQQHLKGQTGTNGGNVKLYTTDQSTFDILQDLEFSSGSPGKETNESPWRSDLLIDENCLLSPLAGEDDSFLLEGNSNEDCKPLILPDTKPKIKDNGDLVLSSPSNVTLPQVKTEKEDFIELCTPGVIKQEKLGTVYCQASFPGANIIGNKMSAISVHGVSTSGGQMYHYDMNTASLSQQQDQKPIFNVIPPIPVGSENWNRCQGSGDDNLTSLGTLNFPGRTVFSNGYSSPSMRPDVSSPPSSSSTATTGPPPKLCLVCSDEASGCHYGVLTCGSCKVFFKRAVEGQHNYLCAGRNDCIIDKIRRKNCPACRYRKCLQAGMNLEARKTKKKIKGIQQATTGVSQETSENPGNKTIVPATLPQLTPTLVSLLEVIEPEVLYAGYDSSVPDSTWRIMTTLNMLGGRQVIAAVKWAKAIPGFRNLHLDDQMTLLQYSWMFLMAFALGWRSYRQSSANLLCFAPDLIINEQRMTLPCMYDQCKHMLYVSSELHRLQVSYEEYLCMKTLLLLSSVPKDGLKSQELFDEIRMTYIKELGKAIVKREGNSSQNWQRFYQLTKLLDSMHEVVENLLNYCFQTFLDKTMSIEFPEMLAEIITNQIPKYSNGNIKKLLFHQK

This test deals with Glucocorticoid receptor (Homo sapiens) (UniProt P04150). Description: qHTS assay to identify small molecule antagonists of the glucocorticoid receptor (GR) signaling pathway (AID 720692). As to conditions: GR-bla HeLa, beta-lactamase FRET ratio, dexamethasone-stimulated, 18 h; series mostly up to 58.5 µM; activity change, negative = inhibition: at the top concentration. The gist of the method:
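Read-out: beta-lactamase FRET substrate fluorescence, 2 h at room temperature, in HeLa cells stably carrying a GRE-driven bla reporter. Compounds were co-incubated with 5 nM dexamethasone agonist (final) for 18 h at 37 C.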
For `O=S(=O)(Oc1ccc(Cl)cc1)c1ccccc1`, the “activity change, negative = inhibition” value is 0%. Then `COS(=O)(=O)C(F)(F)F`, with -1.44% [at 78.9 µM]; and `C=C(C)C(=O)OCC`, with -11.2% [at 78.9 µM]. Then `CCC(Cl)CCC(Cl)C(Cl)CC(Cl)C(Cl)C(Cl)CCl` (stereo unspecified), with -15.4%; and `O=[N+]([O-])c1ccc2[nH]ncc2c1`, with -22.1%. In the case of `O=C1c2ccccc2S(=O)(=O)N1CCCCN1CCN(c2ncccn2)CC1`, the “activity change, negative = inhibition” value was -8.07%. Then `C/C(=C(\CCOP(=O)(O)O)SC(=O)c1ccccc1)N(C=O)Cc1cnc(C)nc1N`, with 28.7% [at 27 µM].

As to `CCC(C)(C)CC`, the “activity change, negative = inhibition” value was -16.6% [at 78.9 µM]. Then `NC(=O)C(c1ccccc1)(c1ccccc1)[C@@H]1CCN(CCc2ccc3c(c2)CCO3)C1`, with -0.748%; and `O=C(c1ccc(F)cc1)C1CCN(CCn2c(=S)[nH]c3ccccc3c2=O)CC1`, with 26.9%; and `CCCCC(CC)COC(=O)CCCCCCCCC(=O)OCC(CC)CCCC` (stereo unspecified), with -0.21%.

In the case of `c1ccc(CNCCNCc2ccccc2)cc1`, the “activity change, negative = inhibition” value is -5.96%. Regarding `C#CCN(C)CCCOc1ccc(Cl)cc1Cl`, the “activity change, negative = inhibition” value is 13.5%. Regarding `CC(=O)c1ccc2c(c1)N(CCCN(C)C)c1ccccc1S2`, the “activity change, negative = inhibition” value was 10.5% [at 27 µM].

Take `Brc1c2ccccc2cc2ccccc12`: the “activity change, negative = inhibition” value was 1.76% [at 78.9 µM].

As to `O=C(NCCO[N+](=O)[O-])c1cccnc1`, the “activity change, negative = inhibition” value was 3.41%. The figure for `C=C1[C@H]2CC[C@@H]3[C@H]2C(C)(C)CCC[C@]13C` is -0.794%. Then `CC1OC(=O)C(C)OC1=O` (stereo unspecified), with 4.43%; and `OC(CN1CCC(Cc2ccc(F)cc2)CC1)c1ccc(Cl)cc1` (stereo unspecified), with 2.99%; and `CC(C)(CO)[N+](=O)[O-]`, with -10.1%. Then `O=C1OC(CN2CCOCC2)CN1/N=C/c1ccc([N+](=O)[O-])o1` (stereo unspecified), with 9.27% [at 27 µM]. Take `OC[C@H]1O[C@@H](OCCc2ccc(O)cc2)[C@H](O)[C@@H](O)[C@@H]1O`: the “activity change, negative = inhibition” value was -2.08%. The figure for `Cc1[nH]c(C)c(Cl)c(=O)c1Cl` is -0.0841%; for `CCCCCCCN` it is -10.9% [at 78.9 µM]. The figure for `C[Si](C)(CCCN)O[Si](C)(C)CCCN` is -1.38%. For the compound `CCOC(=O)C(F)(F)F`, the “activity change, negative = inhibition” value was 5.81%.
